In PubChem BioAssay AID493194 (Broad Institute, 2011):
Entries with a potency or affinity are not part of this list. Records with an inconclusive call do not appear. Active and inactive are the calls of the source.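 The calls were made as follows: active = a valid curve of falling signal whose half-effect concentration is at most ten times the top tested dose; inconclusive = flat curve at 30 to 70% inhibition, or poor fit; inactive = signal rise, flat within 30%, or potency beyond limit.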

Each compound was assayed against Scavenger receptor class B member 1 (Mus musculus) (UniProt Q61009) (assay: mouse SR-BI DiI-HDL uptake blockers – ldlA[mSR-BI] cells, fluorescence, cherry pick, dose response (AID 493194;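 also: CHO cells lacking LDL receptor and overexpressing mouse SR-BI; cellular uptake of fluorescently labeled HDL measured as cell fluorescence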)). Settings: CHO ldlA[mSR-BI] DiI-HDL uptake fluorescence, 3 h; series mostly up to 35 µM.
Sequence of Scavenger receptor class B member 1 (Mus musculus) (Q61009 whole entry, looked up): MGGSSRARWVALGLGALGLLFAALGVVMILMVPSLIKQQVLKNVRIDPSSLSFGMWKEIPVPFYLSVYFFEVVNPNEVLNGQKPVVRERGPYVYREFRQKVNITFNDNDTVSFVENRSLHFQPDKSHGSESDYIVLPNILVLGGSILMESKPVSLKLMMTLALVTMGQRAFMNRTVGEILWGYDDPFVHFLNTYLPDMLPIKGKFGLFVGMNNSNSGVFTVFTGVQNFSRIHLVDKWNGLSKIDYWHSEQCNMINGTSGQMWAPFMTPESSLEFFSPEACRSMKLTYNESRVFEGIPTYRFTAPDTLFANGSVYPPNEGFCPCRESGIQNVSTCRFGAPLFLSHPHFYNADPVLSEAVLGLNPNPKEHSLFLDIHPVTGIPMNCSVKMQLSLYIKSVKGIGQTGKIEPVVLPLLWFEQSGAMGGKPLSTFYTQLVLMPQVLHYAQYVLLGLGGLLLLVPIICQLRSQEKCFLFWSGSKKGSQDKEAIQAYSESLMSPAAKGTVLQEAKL

outcome, inactive:
Cc1ccc(S(=O)(=O)NCc2ccc(C(=O)NCCc3ccc(S(N)(=O)=O)cc3)cc2)cc1
CN(C(=O)COn1nnc2ccc(S(=O)(=O)N3CCOCC3)cc21)c1ccccc1
COc1ccc(OC)c2[nH]c(C(=O)N3CCC(C(=O)O)CC3)cc12
CCCCNc1c(-c2ccc(-c3ccc(C(C)=O)cc3)c(OC)c2)nc2cnccn12
O=C(NNc1c(F)c(F)cc(F)c1F)C1CCN(S(=O)(=O)c2ccccc2F)CC1
CCCCn1nc2cc(C(=O)NC3CCCc4ccccc43)ccc2c1OCC (stereo not drawn)
CC(C)CN(C(=O)COC(=O)C12CC3CC(CC(O)(C3)C1)C2)C1CCS(=O)(=O)C1 (stereo not drawn)
COc1ccc([C@H]2/C=C\CN(S(=O)(=O)c3cccc4cccnc34)[C@@H](C)C(=O)N2Cc2ccc(F)cc2)cc1
O=C(N[C@@H]1C/C=C\C[C@@H](CC(=O)N(CCO)Cc2ccccc2)C(=O)NCCOC1=O)OCC1c2ccccc2-c2ccccc21
CCOC(=O)N1CCC(NC(=O)c2ccc3c(c2)N(Cc2ccc(F)cc2)CCS3)CC1
CN(Cc1ccccc1N1CCCC1)C(=O)c1cc2cc(Cl)ccc2o1
CSc1ccccc1OCc1cc(C(=O)N(C)Cc2c(C)n[nH]c2C)no1
CC(CCc1ccccc1)NC(=O)C1CCN(C(=O)c2sccc2-n2cccc2)CC1 (stereo not drawn)
O=C(OCc1ccccc1)N1CCC2CC1c1cc(-c3ccccc3)ccc12 (stereo not drawn)
O=C(NCC1CCCO1)c1ccc2c(c1)N(Cc1ccc(F)cc1Cl)C(=O)CS2 (stereo not drawn)
O=C(Nc1nc(-c2ccccn2)cs1)c1ccc(-c2ccccc2F)o1
COc1cc2c(C#CCCCO)c(-c3ccsc3)oc(=O)c2cc1OC
CCOC(=O)C1CCN(C(=O)Cn2nc(C)n3nc(-c4ccc(OC)cc4)cc3c2=O)CC1
Cc1ccc(NS(=O)(=O)c2ccc(C(=O)NNC(=O)c3ccccc3O)cc2)cc1
CCC1CCCCN1C(=O)CSc1nnc(-c2ccco2)o1 (stereo not drawn)
COc1ccc(CN2CCN(C(=O)c3ccc(S(=O)(=O)NCc4ccco4)cc3)CC2)cc1
CCOC(=O)Nc1nc(-c2ccccc2)c(C(=O)c2ccccc2)s1
Cc1ccc(F)cc1NC(=O)C1C2CCC(O2)C1C(=O)O (stereo not drawn)
Cc1ccc(-c2cc(-c3ccc(C)cc3O)[nH]n2)cc1
N#CCCN(C(=O)COC(=O)CCc1c[nH]c2ccccc12)c1ccc(F)cc1
CCOc1ccccc1NC(=O)C(CC(C)C)NC(=O)C1CCC(C)CC1 (stereo not drawn)
CN(C)c1ccc(/C=C2\Oc3ccc(C#Cc4cccc(N)c4)cc3C2=O)cc1
O=C1C2C3C=CC(C3)C2C(=O)N1c1cccc(N2C(=O)C3C4C=CC(C4)C3C2=O)n1 (stereo not drawn)
CC[C@@H](C)[C@H](NC(=O)Cc1c(C)c2cc3c(C)c(C)oc3c(C)c2oc1=O)C(=O)O
COc1ccc(C2/C=C\CN(S(=O)(=O)c3ccc4ccccc4c3)CC(=O)N2Cc2ccc(F)cc2)cc1 (stereo not drawn)
Cc1ccc(C(=O)COc2cc(O)c3c(=O)cc(-c4ccccc4)oc3c2)cc1
Cc1ccccc1C(=O)Nc1cc(NC(=O)c2ccccc2C)cc(C(=O)O)c1
COc1ccc(-c2nnn(CC(=O)N(CC(=O)NC3CCCC3)c3cccc(C)c3)n2)cc1OC
COC(=O)C1=CN(c2ccc(F)c(F)c2)C=C(C(=O)OC)C1c1ccc([N+](=O)[O-])cc1
NC(=O)c1cc(-c2ccccc2)sc1NC(=O)CN1CCCCC1
COc1ccccc1C(=O)NCCn1cc(SCC(=O)Nc2nnc(C)s2)c2ccccc21
CCCCC(c1nnnn1CC1CCCO1)N1CCN(c2cc(Cl)ccc2C)CC1 (stereo not drawn)
Cc1nc2c(cnn2-c2ccccc2Cl)c(=O)n1-c1ccc(N2CCC(C)CC2)cc1
